Experiment [1] in a line: qHTS assay to identify small molecule agonists of the vitamin D receptor (VDR) signaling pathway - cell viability counter screen (AID 743224). Further: series mostly up to about 63 µM; on the % scale 0 is the no-effect control and ±100 the full control effect; nearly all actives have a fitted effect of over 50% in size. A digest of the protocol: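 CellTiter-Glo viability readout on VDR-bla cells, measured after 16 h of compound treatment at 37C in the same wells.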
(In general: Quantitative high-throughput screening tests each substance at several concentrations.)

Experiment [2] in a line: qHTS assay to identify small molecule antagonists of the vitamin D receptor (VDR) signaling pathway - cell viability counter screen (AID 743225). Further: on the % scale 0 is the no-effect control and ±100 the full control effect; nearly all actives have a fitted effect of over 50% in size. The method, boiled down: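 Cytotoxicity toward the VDR-bla HEK 293T line was scored by ATP-based CellTiter-Glo luminescence, read in the wells already used for the beta-lactamase readout after 16 h compound treatment under 3 nM 1-alpha,25-dihydroxyvitamin D3 stimulation.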

Experiment [3] in a line: qHTS assay to identify small molecule agonists of the NFkB signaling pathway (AID 1159509; active means well fitted curve in the direction sought with a large enough effect in the signal ratio in the repeat runs, not every such curve was filed as active; the % refers to the signal ratio; further: series mostly up to about 61 µM; on the % scale 0 is the no-effect control and ±100 the full control effect). A digest of the protocol:
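Pathway activation was measured in ME-180 cells stably expressing beta-lactamase under NF-kB response element control. Substrate cleavage was read as the 460/530 nm emission shift after 5 hr compound incubation.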

A short description of experiment [4]: qHTS assay to identify small molecule agonists of the NFkB signaling pathway - cell viability counter screen (AID 1159515; calls by dose curve; further: series mostly up to about 61 µM; on the % scale 0 is the no-effect control and ±100 the full control effect; nearly all actives have a fitted effect of over 55% in size). The method, boiled down:
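Tox21 library compounds were tested for cytotoxicity against NFkB-bla ME-180 cells during a 5 hr exposure at 37 C. CellTiter-Glo luminescence served as the viability read-out.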

Experiment [5] in a line: qHTS assay to identify small molecule agonists of the endoplasmic reticulum stress response signaling pathway (AID 1159516; active means well fitted activation curve with a large enough effect in the signal ratio in the repeat runs, not every such curve was filed as active; the % refers to the signal ratio; further: on the % scale 0 is the no-effect control and ±100 the full control effect). The method, boiled down: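 Fluorescence at 460 and 530 nm (405 nm excitation) reports beta-lactamase from an ER stress response element in HeLa cells treated 5 hr at 37 C.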
A short description of experiment [6]: qHTS assay to identify small molecule agonists of the endoplasmic reticulum stress response signaling pathway - cell viability counter screen (AID 1159517; calls by dose curve; further: series mostly up to about 61 µM; on the % scale 0 is the no-effect control and ±100 the full control effect; nearly all actives have a fitted effect of over 50% in size). A digest of the protocol: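 In parallel with the ESRE reporter read, cytotoxicity was scored by CellTiter-Glo luminescence (30 min, room temperature) on HeLa ESRE-bla cells dosed for 5 hr.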
Experiment [7] in a line: qHTS assay to identify small molecule antagonists of the retinoid-related orphan receptor gamma (ROR-gamma) signaling pathway - cell viability counter screen (AID 1159520). Further: on the % scale 0 is the no-effect control and ±100 the full control effect; nearly all actives have a fitted effect of over 50% in size. The method, boiled down:
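Tet-on ROR gamma CHO cells were given compounds for 2 hr, then doxycycline hyclate at 1 uM final, and incubated 16 hr at 37 C. Viability was measured as ATP content by CellTiter-Glo luminescence.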

In experiment [8] the target is Nuclear receptor ROR-gamma (Homo sapiens) (UniProt P51449). Nature of the experiment: qHTS assay to identify small molecule antagonists of the retinoid-related orphan receptor gamma (ROR-gamma) signaling pathway (AID 1159521; further: nearly all actives have a fitted effect of over 50% in size; further: potency means the concentration at half of the fitted maximal effect). The method, boiled down:
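Readout: ONE-Glo luciferase luminescence, 30 min at room temperature. System: Tet-on RORγ CHO, RORE-LUC. Sequence: compound 2 h, doxycycline 1 uM final, 16 h at 37 C.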

Experiment [9] in a line: qHTS assay to identify small molecule agonists of the AP-1 signaling pathway - cell viability counter screen (AID 1159525; calls by dose curve; further: nearly all actives have a fitted effect of over 55% in size). The method, boiled down:
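Same-well cytotoxicity counter screen of the Tox21 10K library in ME-180 cells. The readout is ATP-dependent luminescence after 5 h compound treatment. Data are normalised to DMSO and tetra n-octyl ammonium bromide controls.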

The nature of experiment [10]: qHTS assay to identify small molecule agonists of the AP-1 signaling pathway (AID 1159526; calls by dose curve; further: on the % scale 0 is the no-effect control and ±100 the full control effect).
Experiment [11] deals with Retinoic acid receptor RXR-alpha (Homo sapiens) (UniProt P19793). Nature of the experiment: qHTS assay to identify small molecule agonists of the RXR signaling pathway (AID 1159527; calls by dose curve; further: nearly all actives have a fitted effect of over 35% in size; further: potency means the concentration at half of the fitted maximal effect). A digest of the protocol:
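Reporter activation is measured as beta-lactamase activity via FRET substrate cleavage (emission 460/530 nm) in HEK 293T cells expressing an RXR-alpha-driven bla construct, following 16 hr compound exposure at 37 C.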

Experiment [12] is described as follows: qHTS assay to identify small molecule antagonists of the retinoid acid receptor (RAR) signaling pathway - cell viability counter screen (AID 1159551). Further: on the % scale 0 is the no-effect control and ±100 the full control effect; nearly all actives have a fitted effect of over 35% in size. A digest of the protocol: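 In this counter screen, the RARE-luciferase line C3RL4 was exposed for 6 h at 37 C and 5% CO2 to compounds with retinol at 1 uM final. Cellular ATP, read by luminescence, served as the viability measure.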

Experiment [13] in a line: qHTS assay to identify small molecule antagonists of the retinoic acid receptor (RAR) signaling pathway (AID 1159552). The method, boiled down:
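Overnight-plated C3RL4 reporter cells get compound, then retinol to 1 uM final; plates sit 6 hr at 37 C, 5% CO2. A luciferase reagent is added and light output recorded after 30 min at room temperature.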

The nature of experiment [14]: qHTS assay to identify small molecule agonists of the retinoic acid receptor (RAR) signaling pathway (AID 1159553). Further: potency means the concentration at half of the fitted maximal effect. The method, boiled down:
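In this cell-based screen, 1,000 C3RL4 cells per well were cultured overnight, dosed with test chemicals in DMSO for 6 hr, and assessed for RARE luciferase luminescence.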

Experiment [15] can be described thus: qHTS assay to identify small molecule antagonists of the estrogen related receptor (ERR) signaling pathway - cell viability counter screen (AID 1224818). Further: series mostly up to about 46 µM; on the % scale 0 is the no-effect control and ±100 the full control effect. The method, boiled down: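 Viability of ERR cells, CellTiter-Fluor fluorescence; 17.5 h compound exposure at 37 C, DMSO vehicle; 30 min reagent incubation at 37 C/5% CO2.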
A short description of experiment [16]: qHTS assay to identify small molecule antagonists of the estrogen related receptor signaling pathway with the pleiotropic PPARgamma coactivator (PGC) cell viability counter screen (AID 1224822). A digest of the protocol: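 17.5 h compound treatment of PGC/ERR cells at 37 C; readout CellTiter-Fluor fluorescence; run alongside the PGC/ERR antagonist screen to flag cytotoxic compounds.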

Experiment [17] is described as follows: qHTS assay to identify small molecule agonists of the RXR signaling pathway - cell viability counter screen (AID 1159529). A digest of the protocol: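 Tox21 10K compounds were tested for cytotoxicity against GeneBLAzer RXR-alpha HEK 293T cells grown in 2% charcoal-stripped FBS. Exposure lasted 16 hr at 37 C, 5% CO2; viability read by CellTiter-Glo luminescence.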

The structures appear in SMILES notation. Results filed as inconclusive are left out. Values without a mark were called inactive. The source made the active and inactive calls. Unless noted, the call rests on the fitted dose curve; in most records, active means well fitted curve in the direction sought with a large enough effect in the repeat runs; inconclusive means weak or mixed curves; inactive means no such curve, though single readings can be large; an effect the other way counts as inactive or inconclusive.

Sequence of Retinoic acid receptor RXR-alpha (Homo sapiens) (P19793 whole entry, looked up): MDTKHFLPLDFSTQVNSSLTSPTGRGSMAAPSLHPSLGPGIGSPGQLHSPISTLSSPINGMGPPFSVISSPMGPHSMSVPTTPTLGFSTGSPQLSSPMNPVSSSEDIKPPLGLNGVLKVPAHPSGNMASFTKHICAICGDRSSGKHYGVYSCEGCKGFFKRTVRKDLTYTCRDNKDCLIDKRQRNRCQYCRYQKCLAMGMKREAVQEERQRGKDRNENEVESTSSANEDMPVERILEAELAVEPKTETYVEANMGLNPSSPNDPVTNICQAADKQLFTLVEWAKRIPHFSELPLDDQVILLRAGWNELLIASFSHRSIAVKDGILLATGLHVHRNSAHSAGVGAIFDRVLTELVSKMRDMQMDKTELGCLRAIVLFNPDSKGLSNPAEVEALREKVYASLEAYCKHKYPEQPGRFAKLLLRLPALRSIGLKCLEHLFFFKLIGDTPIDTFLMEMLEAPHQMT

For `Cn1ccc2cc3c(cc21)CCN3C(=O)Nc1cccnc1`, the compound was called inactive in experiment [1], in experiment [2], in [3], in experiment [4], in [5] and in [6]. The outcome in experiment [15] and in experiment [16] was inactive. Besides, in experiment [7], the activity, negative = cytotoxicity was -0.672% [at 19 µM]. Also, in experiment [8], the activity change, negative = inhibition is 207% [at 19 µM]. In addition, the viability change, negative = cytotoxic in experiment [9] is 0.227% [at 15.8 µM]. The values for the activation in experiment [10] and in [11] were -5.75% [at 15.8 µM] and 14.3% [at 15.8 µM], respectively. The activity change, negative = cytotoxicity in experiment [12] was -1.31% [at 19 µM]. Also, the activity, negative = inhibition in experiment [13] was 169% [at 19 µM]. Moreover, the Potency in [14] was 2.31 µM (active).

Turning to `COCCOC(=O)CC#N`, the result in experiment [1], in experiment [2], in [3], in [4], in experiment [5] and in experiment [6] was inactive. For the same compound, the compound was called inactive in experiment [9] and in experiment [12]. Further, the Potency entry in experiment [7], in experiment [8], in experiment [10], in [17], in [13] and in experiment [14] was “inactive” in each case.

Turning to `CCCCc1ccc2cccc(S(=O)(=O)O)c2c1`, the compound was called inactive in experiment [2], in experiment [3], in experiment [4], in experiment [5], in experiment [6] and in [9]. For the same compound, in experiment [12], the compound was called inactive. Besides, the Potency entry in [7], in experiment [8], in [10], in experiment [11], in experiment [13] and in [14] was “inactive” throughout.

With `Nc1nc(F)nc2c1ncn2[C@@H]1O[C@H](CO)[C@@H](O)[C@@H]1O`, the compound was classed as inactive in [1], in experiment [2], in [3], in experiment [4], in [5] and in [6]. Besides, the call in experiment [9] was inactive. The Potency entry in experiment [7], in experiment [8], in [10], in experiment [11] and in [17] was “inactive” throughout.

On to `COC(C(=O)O)c1ccccc1` (stereo not drawn), for which the compound was called inactive in experiment [1], in experiment [2], in [3], in [4], in experiment [5] and in experiment [6]. For the same compound, in [9], the outcome was inactive. The Potency result in experiment [7], in experiment [8], in experiment [10], in [11] and in experiment [17] was “inactive” in each case.

For the compound `O=C1C(CCS(=O)c2ccccc2)C(=O)N(c2ccccc2)N1c1ccccc1` (stereo not drawn), the call in experiment [3], in experiment [4], in experiment [5], in experiment [6], in experiment [9] and in experiment [12] was inactive. Moreover, the Potency entry in experiment [7], in experiment [8], in [10] and in experiment [11] was “inactive” in each case.

`CO[Si](CCCNCCC[Si](OC)(OC)OC)(OC)OC`: the call in experiment [1], in [2], in experiment [3], in [4], in [5] and in experiment [6] was inactive. For the same compound, the outcome in experiment [9] was inactive. Besides, the Potency result in [7], in [8], in [10], in experiment [11] and in experiment [17] was “inactive” each time.

For `CCN1CCCC1CNC(=O)c1cc(S(N)(=O)=O)ccc1OC` (stereo not drawn), the compound was called inactive in experiment [1], in experiment [2], in experiment [3], in experiment [4], in experiment [5] and in [6]. Moreover, the compound was called inactive in experiment [9], in [12], in experiment [15] and in experiment [16]. Further, the Potency result in [7], in [10], in experiment [13] and in experiment [14] was “inactive” throughout. Also, the Potency in experiment [8] was 54.5 µM (active); in experiment [11] it was 43.6 µM (active).

Turning to `CCCC(C)CO` (stereo not drawn), the result in experiment [1], in [3], in [4], in [5], in experiment [6] and in experiment [9] was inactive. Further, the compound was classed as inactive in experiment [12]. Further, the Potency entry in [7], in experiment [8], in experiment [10], in [17], in experiment [13] and in experiment [14] was “inactive” throughout.

The values above are taken from PubChem BioAssay (Tox21).
